# Reference: article PMC4336329 (PLoS ONE, 2015)
# Out of some 310,000 compounds screened, about 14,000 (4.5%) showed an effect of 50% or more. Effects have a minus sign here. The entries come from a sample that favours strong results as a whole.
# Target: human ether-à-go-go-related gene (hERG) potassium channel (human, UniProt Q12809)
# Test: primary screen, population patch clamp on CHO cells stably expressing hERG; higher = less effect of the substance
# 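Also: peak tail current of the secondary pulse compared with the same well before compound.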
# human ether-à-go-go-related gene (hERG) potassium channel, sequence (Q12809 whole entry, looked up): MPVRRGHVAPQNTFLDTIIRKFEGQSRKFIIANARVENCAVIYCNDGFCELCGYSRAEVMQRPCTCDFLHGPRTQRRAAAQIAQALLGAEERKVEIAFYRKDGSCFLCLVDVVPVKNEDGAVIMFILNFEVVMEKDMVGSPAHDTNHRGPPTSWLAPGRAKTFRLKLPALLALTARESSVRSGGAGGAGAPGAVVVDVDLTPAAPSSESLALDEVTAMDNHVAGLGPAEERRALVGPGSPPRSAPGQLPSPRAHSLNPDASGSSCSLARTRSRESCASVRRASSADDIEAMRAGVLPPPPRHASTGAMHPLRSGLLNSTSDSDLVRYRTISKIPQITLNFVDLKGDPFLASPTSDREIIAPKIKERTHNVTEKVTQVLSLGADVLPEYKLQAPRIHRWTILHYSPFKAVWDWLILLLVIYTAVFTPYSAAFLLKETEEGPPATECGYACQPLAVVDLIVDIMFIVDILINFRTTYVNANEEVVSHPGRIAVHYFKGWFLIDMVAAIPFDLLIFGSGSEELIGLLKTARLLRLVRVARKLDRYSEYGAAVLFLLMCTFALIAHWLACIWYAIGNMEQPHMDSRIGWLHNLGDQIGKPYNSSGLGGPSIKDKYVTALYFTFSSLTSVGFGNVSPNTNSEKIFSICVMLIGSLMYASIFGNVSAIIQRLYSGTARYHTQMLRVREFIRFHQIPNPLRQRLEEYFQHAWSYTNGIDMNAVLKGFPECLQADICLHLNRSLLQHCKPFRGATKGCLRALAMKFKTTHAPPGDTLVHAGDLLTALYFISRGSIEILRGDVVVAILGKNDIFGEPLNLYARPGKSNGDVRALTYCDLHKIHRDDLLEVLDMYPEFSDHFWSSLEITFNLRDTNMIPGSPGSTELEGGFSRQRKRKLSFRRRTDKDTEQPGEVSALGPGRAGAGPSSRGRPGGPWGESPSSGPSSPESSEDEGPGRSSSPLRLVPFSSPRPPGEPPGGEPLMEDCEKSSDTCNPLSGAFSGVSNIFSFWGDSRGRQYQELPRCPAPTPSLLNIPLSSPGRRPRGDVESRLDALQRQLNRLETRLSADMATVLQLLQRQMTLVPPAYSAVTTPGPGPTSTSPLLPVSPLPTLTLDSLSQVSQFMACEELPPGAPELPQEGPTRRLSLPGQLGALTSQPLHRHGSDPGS
row,SMILES,"hERG current change (%, negative = inhibition) at 10uM [%]"
1,COc1ccc(Nc2ccc([N+](=O)[O-])cc2[N+](=O)[O-])cc1,-32.5
2,CCN(CC)CCn1c2c(c(SCC(=O)Nc3ccc(C)c(F)c3)nc1=O)CCC2,-63.8
3,O=C(O)CCCCC1SCC2NC(=O)NC21 (stereo not shown),3.46
4,Cc1c(NC(=S)Nc2ccccc2)c(=O)n(-c2ccccc2)n1C,32.9
5,Cc1ccc(NC(=O)CSCC(=O)N2c3ccccc3CCc3ccccc32)cc1,7.66
6,O=C(c1cc2ccccc2o1)N1CCN(C/C=C/c2ccccc2)CC1,-62.2
7,O=C(NCc1ccccn1)C1CCN(S(=O)(=O)N2CCCC2)CC1,-8.11
8,C=CCn1c(SC2CCOC2=O)nc2scc(C3CC3)c2c1=O (stereo not shown),-64.6
9,Cc1cccc(OCC(=O)OCC(=O)c2c(N)n(C)c(=O)n(C)c2=O)c1,-13.1
10,Cc1cccc(NC(=O)CN(C)S(=O)(=O)c2ccc3c(c2)n(C)c(=O)c(=O)n3C)c1C,-7.72
11,NC(=O)c1oc2ccccc2c1NC(=O)c1nc2ccccc2s1,6.28
12,COc1ccc(C(=O)Nc2ccc(N3CCOCC3)cc2)cc1S(=O)(=O)NC1CCCC1,13.1
13,O=C(NCC(=O)N1CCOCC1)OCc1ccccc1,-30.8
14,CC(C)(C)c1ccc(C(=O)NC2CCN(Cc3ccccc3)CC2)cc1,-65.3
15,Cc1ccc(C)c(OCC(O)CN2CCC(Cc3ccccc3)CC2)c1.Cl (stereo not shown),-67.6
16,COc1ccc(-n2nc(C(=O)NCC(=O)NCc3ccccc3OC)c3ccccc3c2=O)c(OC)c1,7.07
17,CCCN(CC(=O)Nc1ccc(F)c(F)c1F)C(=O)c1cc([N+](=O)[O-])ccc1N1CCOCC1,-67.1
18,COc1cc2c(OC(C)=O)c3c(c(-c4ccc5c(c4)OCO5)c2cc1OC)C(=O)OC3,15.4
19,CCOC(=O)C1=C(c2ccccc2)NC(=S)NC1c1ccc(Cl)cc1 (stereo not shown),0.162
20,CCCOc1ccc(CSC(=N)N)cc1C(=O)OC.Cl,-0.181
21,CCCCC[C@H](O)/C=C/[C@@H]1[C@@H](C/C=C\CCCC(=O)O)[C@@H](O)C[C@H]1O.NC(CO)(CO)CO,9.22
22,CCC(=O)Nc1cc2c3c(c1)CCC(=O)N3CCC2,1.44
23,CN(C)S(=O)(=O)c1ccc(N/C=C(\[N+](=O)[O-])S(=O)(=O)c2ccccc2)cc1,15.2

row,SMILES,"hERG current change (%, negative = inhibition) at 10uM [%]"
1,CC(=O)Nc1ccc(NC(=O)c2ccc(-c3ccc([N+](=O)[O-])cc3)o2)cc1,-14.5
2,CCOC(=O)CSc1nc2ccccc2c(=O)n1CCN1CCOCC1,-50.3
3,COc1ccc(S(=O)(=O)N(CC(=O)N2CCOCC2)c2ccc(F)cc2)cc1OC,10.7
4,CC12CC[C@H]3[C@@H](CCC4(O)C[C@H](O)CCC34/C=N/NC(=O)c3ccc(O)cc3)C1(O)CCC2C1=CC(=O)OC1 (stereo partly shown),15
5,COc1ccc(NC(=O)c2ccccc2Cl)cc1NC(=O)CN1CCOCC1,-5.99
6,CCCn1c(SCC(=O)Nc2nc3c(s2)CCCC3)nc2c1c(=O)n(C)c(=O)n2C,-1.39
7,CC(=O)Nc1cccc(-c2cnc3ccccc3n2)c1,-9.95
8,Cn1ccs/c1=N\C(=O)Nc1cccc(Cl)c1,0.433
9,COCCNC(=O)Cn1nc(-c2ccc(C)cc2)ccc1=O,8.83
10,Nc1cc(-c2ccc(Cl)cc2)nn1S(=O)(=O)c1ccc(Cl)cc1,19.1
11,CCCCN1C=C(C(=O)OC)C(c2ccccc2C(F)(F)F)C(C(=O)OC)=C1,-1.84
12,O=C(NC(=S)N1CCN(C/C=C/c2ccccc2)CC1)c1ccc(F)cc1,-43.7
13,Brc1ccc(C2C3=C(Nc4ncnn42)c2ccccc2OC3c2ccncc2)cc1 (stereo not shown),-32
14,O=C(CSc1nnc(NC(=O)c2ccccc2F)s1)Nc1ccccc1F,30.9
15,O=C1CN(C(=O)N[C@@H](Cc2ccccc2)C(=O)N[C@@H](Cc2ccccc2)C(=O)O)c2ccccc2N1,3.79
16,CCOC(=O)c1c(NC(=O)CCS(=O)(=O)c2ccccc2)sc2c1CCN(C(C)C)C2.Cl,-72.4
17,O=C1C(NS(=O)(=O)c2cccs2)=C(N2CCOCC2)C(=O)c2ccccc21,-40.8
18,CC(C)(C)c1ccc(C(=O)N2CCN(CCNC(=O)C(=O)NCc3ccccc3)CC2)cc1,-57
19,NC(=O)c1ccsc1NC(=O)CCS(=O)(=O)c1ccccc1,1.27
20,COc1cc(NC(=O)C(C)N2CCN(C(=O)C3CC3)CC2)cc(OC)c1 (stereo not shown),-16.1
21,Cc1cc(C(=O)OCC(=O)Nc2cc(C(F)(F)F)ccc2N2CCOCC2)c(C)o1,-0.421
22,COc1ccc(CCNC(=O)C(=O)NCC2CCCO2)cc1OC (stereo not shown),3.13
23,COc1ccccc1CCNC(=O)CN1C(=O)c2ccccc2S1(=O)=O,2.11
